Experimental data published in PubChem BioAssay AID1159580 (chemical genetic matrix, 2015).
Several values for one entry are separate records, joined by “and”; a condition that tells them apart may be missing. Equal entries are not always repeated. About 2,000 (36%) of roughly 5,500 compounds were called active. Inconclusive results (about 18%) are left out. Cut-off read from the data, not from the text of the source: active = normalized growth mostly below about 0.91 (no sharp cut-off); inconclusive = no clear call, values can overlap the other calls; inactive = mostly above about 0.92. This is one part of the list.

Test: chemical genetic growth profiling, strain panel (AID 1159580);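 note: tested at 20 µM; growth read once vehicle control cultures reached saturation at 30 °C; 1 = growth at the plate median or of vehicle wells; lower values mean less growth of the strain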
Conditions: growth OD
[1] = S. cerevisiae deletion strains, locus YAR019C, strain CDC15, stronger effect = lower value
[2] = S. cerevisiae deletion strains, locus YBL105C, strain PKC1, stronger effect = lower value
[3] = S. cerevisiae deletion strains, locus YBR135W, strain CKS1, stronger effect = lower value
[4] = S. cerevisiae deletion strains, locus YBR136W, strain MEC1, stronger effect = lower value
[5] = S. cerevisiae deletion strains, locus YBR160W, strain CDC28, stronger effect = lower value
[6] = S. cerevisiae deletion strains, locus YDL017W, strain CDC7, stronger effect = lower value
[7] = S. cerevisiae deletion strains, locus YDL028C, strain MPS1, stronger effect = lower value
[8] = S. cerevisiae deletion strains, locus YDL101C, strain DUN1, stronger effect = lower value
[9] = S. cerevisiae deletion strains, locus YDL108W, strain KIN28, stronger effect = lower value
[10] = S. cerevisiae deletion strains, locus YDL132W, strain cdc53, stronger effect = lower value
[11] = S. cerevisiae deletion strains, locus YDL214C, strain PRR2, stronger effect = lower value
[12] = S. cerevisiae deletion strains, locus YDR052C, strain DBF4, stronger effect = lower value
[13] = S. cerevisiae deletion strains, locus YDR054C, strain cdc34, stronger effect = lower value
[14] = S. cerevisiae deletion strains, locus YDR226W, strain ADK1, stronger effect = lower value
[15] = S. cerevisiae deletion strains, locus YDR477W, strain SNF1, stronger effect = lower value
[16] = S. cerevisiae deletion strains, locus YER123W, strain YCK3, stronger effect = lower value
[17] = S. cerevisiae deletion strains, locus YER133W, strain GLC7, stronger effect = lower value
[18] = S. cerevisiae deletion strains, locus YFL009W, strain cdc4, stronger effect = lower value
[19] = S. cerevisiae deletion strains, locus YFL029C, strain CAK1, stronger effect = lower value
[20] = S. cerevisiae deletion strains, locus YFR003C, strain YPI1, stronger effect = lower value
[21] = S. cerevisiae deletion strains, locus YFR019W, strain FAB1, stronger effect = lower value
[22] = S. cerevisiae deletion strains, locus YFR028C, strain CDC14, stronger effect = lower value
[23] = S. cerevisiae deletion strains, locus YGR040W, strain KSS1, stronger effect = lower value
[24] = S. cerevisiae deletion strains, locus YGR052W, strain FMP48, stronger effect = lower value
[25] = S. cerevisiae deletion strains, locus YGR092W, strain DBF2, stronger effect = lower value
[26] = S. cerevisiae deletion strains, locus YHR030C, strain SLT2, stronger effect = lower value
[27] = S. cerevisiae deletion strains, locus YHR079C, strain IRE1, stronger effect = lower value
[28] = S. cerevisiae deletion strains, locus YHR082C, strain KSP1, stronger effect = lower value
[29] = S. cerevisiae deletion strains, locus YHR205W, strain SCH9, stronger effect = lower value
[30] = S. cerevisiae deletion strains, locus YIL147C, strain SLN1, stronger effect = lower value
[31] = S. cerevisiae deletion strains, locus YJL095W, strain BCK1, stronger effect = lower value
[32] = S. cerevisiae deletion strains, locus YJL128C, strain PBS2, stronger effect = lower value
[33] = S. cerevisiae deletion strains, locus YJL157C, strain FAR1, stronger effect = lower value
[34] = S. cerevisiae deletion strains, locus YJR016C, strain ILV3, stronger effect = lower value
[35] = S. cerevisiae deletion strains, locus YJR066W, strain TOR1 (second series), stronger effect = lower value
[36] = S. cerevisiae deletion strains, locus YJR066W, strain TOR1, stronger effect = lower value
[37] = S. cerevisiae deletion strains, locus YKL048C, strain ELM1, stronger effect = lower value
[38] = S. cerevisiae deletion strains, locus YKL067W, strain YNK1, stronger effect = lower value
[39] = S. cerevisiae deletion strains, locus YKL101W, strain HSL1, stronger effect = lower value
[40] = S. cerevisiae deletion strains, locus YKL193C, strain SDS22, stronger effect = lower value
[41] = S. cerevisiae deletion strains, locus YKL203C, strain TOR2, stronger effect = lower value
[42] = S. cerevisiae deletion strains, locus YLR113W, strain HOG1, stronger effect = lower value
[43] = S. cerevisiae deletion strains, locus YLR133W, strain CKI1, stronger effect = lower value
[44] = S. cerevisiae deletion strains, locus YLR403W, strain SFP1, stronger effect = lower value
[45] = S. cerevisiae deletion strains, locus YML070W, strain DAK1, stronger effect = lower value
[46] = S. cerevisiae deletion strains, locus YMR001C, strain CDC5, stronger effect = lower value
[47] = S. cerevisiae deletion strains, locus YMR205C, strain PFK2 (second series), stronger effect = lower value
[48] = S. cerevisiae deletion strains, locus YMR277W, strain FCP1, stronger effect = lower value
[49] = S. cerevisiae deletion strains, locus YNL006W, strain LST8, stronger effect = lower value
[50] = S. cerevisiae deletion strains, locus YNL020C, strain ARK1, stronger effect = lower value
[51] = S. cerevisiae deletion strains, locus YNL161W, strain CBK1, stronger effect = lower value
[52] = S. cerevisiae deletion strains, locus YNL183C, strain NPR1, stronger effect = lower value
[53] = S. cerevisiae deletion strains, locus YNL207W, strain RIO2, stronger effect = lower value
[54] = S. cerevisiae deletion strains, locus YNL222W, strain SSU72, stronger effect = lower value
[55] = S. cerevisiae deletion strains, locus YNL307C, strain MCK1 (second series), stronger effect = lower value
[56] = S. cerevisiae deletion strains, locus YOL078W, strain AVO1, stronger effect = lower value
[57] = S. cerevisiae deletion strains, locus YOL136C, strain PFK27, stronger effect = lower value
[58] = S. cerevisiae deletion strains, locus YOR061W, strain CKA2, stronger effect = lower value
[59] = S. cerevisiae deletion strains, locus YOR119C, strain RIO1, stronger effect = lower value
[60] = S. cerevisiae deletion strains, locus YOR231W, strain MKK1, stronger effect = lower value
[61] = S. cerevisiae deletion strains, locus YOR329C, strain SCD5, stronger effect = lower value
[62] = S. cerevisiae deletion strains, locus YPL031C, strain PHO85, stronger effect = lower value
[63] = S. cerevisiae deletion strains, locus YPL153C, strain RAD53, stronger effect = lower value
[64] = S. cerevisiae deletion strains, locus YPL204W, strain HRR25, stronger effect = lower value
[65] = S. cerevisiae deletion strains, locus YPL209C, strain IPL1, stronger effect = lower value
[66] = S. cerevisiae deletion strains, locus YPL256C, strain CLN2, stronger effect = lower value
[67] = S. cerevisiae deletion strains, locus YPR025C, strain CCL1, stronger effect = lower value
[68] = S. cerevisiae deletion strains, locus YPR106W, strain ISR1, stronger effect = lower value
[69] = S. cerevisiae deletion strains, locus YPR111W, strain DBF20, stronger effect = lower value
[70] = S. cerevisiae deletion strains, strain NNK1, stronger effect = lower value
[71] = S. cerevisiae deletion strains, strain TSCII, stronger effect = lower value

Measured: normalized growth

N#CC(C#N)=NNc1ccc(C(F)(F)F)cc1
active: [1] 0.135 | [2] 0.148 | [3] 0.135 | [4] 0.147 | [5] 0.168 | [6] 0.178 | [7] 0.311 | [8] 0.124 | [9] 0.152 | [10] 0.126 | [11] 0.131 | [12] 0.255 | [13] 0.138 | [14] 0.178 | [15] 0.116 | [16] 0.116 | [17] 0.11 | [18] 0.132 | [19] 0.138 | [20] 0.339 | [21] 0.12 | [22] 0.144 | [23] 0.113 | [24] 0.129 | [25] 0.105 | [26] 0.144 | [27] 0.155 | [28] 0.169 | [29] 0.0194 | [30] 0.397 | [31] 0.116 | [32] 0.149 | [33] 0.106 | [34] 0.13 | [35] 0.116 | [36] 0.146 | [37] 0.134 | [38] 0.113 | [39] 0.112 | [40] 0.118 | [41] 0.132 | [42] 0.166 | [43] 0.109 | [44] 0.0217 | [45] 0.106 | [46] 0.133 | [47] 0.104 | [48] 0.119 | [49] 0.194 | [50] 0.128 | [51] 0.137 | [52] 0.141 | [53] 0.155 | [54] 0.131 | [55] 0.133 | [56] 0.117 | [57] 0.111 | [58] 0.108 | [59] 0.119 | [60] 0.126 | [61] 0.187 | [62] 0.116 | [63] 0.107 | [64] 0.115 | [65] 0.135 | [66] 0.179 | [67] 0.154 | [68] 0.116 | [69] 0.122 | [70] 0.124 | [71] 0.137

N#C/C(=N/Nc1ccc(C(F)(F)F)cc1)C(=O)C1CC1
active: S. cerevisiae deletion strains, locus YDL134C, strain PPH21, stronger effect = lower value 0.791 | S. cerevisiae deletion strains, locus YEL061C, strain CIN8, stronger effect = lower value 0.857 | S. cerevisiae deletion strains, locus YLR039C, strain RIC1, stronger effect = lower value 0.565 | S. cerevisiae deletion strains, locus YLR085C, strain ARP6, stronger effect = lower value 0.503 | [42] 0.835 | S. cerevisiae deletion strains, locus YLR262C, strain YPT6, stronger effect = lower value 0.68 | S. cerevisiae deletion strains, locus YML094W, strain GIM5, stronger effect = lower value 0.841 | S. cerevisiae deletion strains, locus YMR307W, strain GAS1, stronger effect = lower value 0.535 | S. cerevisiae deletion strains, locus YNR030W, strain Alg12, stronger effect = lower value 0.773 | S. cerevisiae deletion strains, locus YPL241C, strain CIN2, stronger effect = lower value 0.76
inactive: S. cerevisiae deletion strains, locus YAL013W, strain DEP1, stronger effect = lower value 0.942 | [1] 0.952 | [2] 0.947 | [3] 0.941 | [4] 0.942 | [5] 0.942 | S. cerevisiae deletion strains, locus YBR229C, strain ROT2, stronger effect = lower value 0.96 | S. cerevisiae deletion strains, locus YCL061C, strain MRC1, stronger effect = lower value 0.978 | [6] 0.953 | [7] 0.938 | [8] 0.976 and 0.966 | [9] 0.937 | [10] 0.937 | [11] 0.904 | [12] 0.953 | [13] 0.95 | S. cerevisiae deletion strains, locus YDR150W, strain NUM1, stronger effect = lower value 0.928 | [14] 0.97 | [15] 0.932 | [16] 0.88 | [17] 0.93 | [18] 0.942 | [19] 0.945 | [20] 0.95 | [21] 0.92 | [22] 0.964 | [23] 0.905 | [24] 0.922 | S. cerevisiae deletion strains, locus YGR078C, strain PAC10, stronger effect = lower value 0.957 | [25] 0.855 | S. cerevisiae deletion strains, locus YGR229C, strain SMI1, stronger effect = lower value 0.948 | [27] 0.958 | [28] 0.989 | S. cerevisiae deletion strains, locus YHR087W, strain rtc3, stronger effect = lower value 0.951 | [29] 0.889 | [30] 0.941 | [31] 0.913 | [32] 0.924 | [33] 0.94 | S. cerevisiae deletion strains, locus YJL187C, strain SWE1, stronger effect = lower value 0.98 | [34] 0.931 | S. cerevisiae deletion strains, locus YJR043C, strain POL32, stronger effect = lower value 0.952 | [35] 0.897 | [36] 0.997 | S. cerevisiae deletion strains, locus YJR075W, strain HOC1, stronger effect = lower value 0.975 | [37] 0.928 | [38] 0.904 | [39] 0.874 | [40] 0.943 | [41] 0.996 | S. cerevisiae deletion strains, locus YLR058C, strain SHM2 (second series), stronger effect = lower value 0.975 | [43] 0.909 | [44] 0.898 | [45] 0.895 | [46] 0.95 | [47] 0.917 | S. cerevisiae deletion strains, locus YMR219W, strain ESC1, stronger effect = lower value 0.986 | S. cerevisiae deletion strains, locus YMR263W, strain SAP30, stronger effect = lower value 0.956 | [48] 0.937 | [49] 0.947 | [50] 0.914 | S. cerevisiae deletion strains, locus YNL128W, strain TEP1, stronger effect = lower value 0.956 | S. cerevisiae deletion strains, locus YNL153C, strain GIM3, stronger effect = lower value 0.981 | [51] 0.949 | [52] 0.941 | [53] 0.95 | [54] 0.947 | S. cerevisiae deletion strains, locus YNL298W, strain CLA4 (second series), stronger effect = lower value 0.842 | [55] 0.905 | S. cerevisiae deletion strains, locus YNL322C, strain KRE1, stronger effect = lower value 0.981 | [56] 0.936 | [57] 0.866 | [58] 0.926 | [59] 0.973 | [60] 0.89 | [61] 0.958 | [62] 0.922 | S. cerevisiae deletion strains, locus YPL055C, strain LGE1, stronger effect = lower value 0.83 | [63] 0.929 | [64] 0.894 | [65] 0.955 | [66] 0.977 | [67] 0.95 | [68] 0.951 | [69] 0.912 | S. cerevisiae deletion strains, locus YPR135W, strain CTF4, stronger effect = lower value 0.829 | [70] 0.971 | [71] 0.947 | S. cerevisiae strains, strain wild type, stronger effect = lower value 0.943
0.482 (active) and 1.02 (inactive): [26]
